# Source: PubChem BioAssay (National Center for Advancing Translational Sciences (NCATS))
# Sampled rows, rich in hits. Any-hit rate of the full collection: about 10%.
# LMNA splice mod: modulators of lamin A splicing; HeLa LMNA splicing GFP/RFP minigene ratio, 48 h; hit rate 0.01% among 200,000; Potency, µM (titrated, usually from 46.1 µM), hits mostly inhibitors; active means well fitted inhibition curve with a large enough effect in the signal ratio, with a control signal flat, not every such curve was filed as active; inconclusive means small, poorly fitted or top-dose-only effect, or effect the other way, or a change in a side signal; the % refers to the signal ratio
#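 Read-out is the ratio of GFP to DsRed2 object intensity, acquired by 488 nm laser-scanning cytometry on HeLa lamin A-EGFP minigene reporter cells. Compound incubation 48 hrs at 37 °C in Opti-MEM with 2% FBS; DMSO 0.5% final.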
# HPGD block: inhibitors of human 15-hydroxyprostaglandin dehydrogenase (HPGD); hit rate 4.3% among 150,000; AID 894; Potency, µM, actives largely listed as inhibitors; P15428; purified HPGD, NADH fluorescence kinetic, PGE2 substrate
# Target sequence (P15428 whole entry, looked up): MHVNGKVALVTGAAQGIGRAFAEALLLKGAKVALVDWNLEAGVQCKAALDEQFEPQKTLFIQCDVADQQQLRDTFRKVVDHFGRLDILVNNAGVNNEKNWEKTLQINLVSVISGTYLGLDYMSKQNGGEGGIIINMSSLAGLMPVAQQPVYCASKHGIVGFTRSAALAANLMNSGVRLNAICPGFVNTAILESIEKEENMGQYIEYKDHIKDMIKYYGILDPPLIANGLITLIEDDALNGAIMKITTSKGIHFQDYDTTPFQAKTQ
#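 20 nM HPGD preincubated 15 min at room temperature with compound in 50 mM Tris-HCl pH 8, 0.01% Tween 20. Started with 1 mM NAD+ and 30 uM prostaglandin E2; NADH fluorescence (360/450 nm) read 5 times over 30-s intervals, last minus first.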
# ALDH1A1 inh: inhibitors of human aldehyde dehydrogenase 1A1 | P00352 | Purified ALDH1A1, NADH fluorescence, propionaldehyde substrate | Potency, µM (highest dose often 75.3 µM), hits mostly inhibitors | hit rate 7.3% among 220,000
# IMPase inh: membrane-permeable compound that blocks inositol monophosphatase; P97697; CHO-M1 cells, IP1 accumulation, HTRF TR-FRET ratio; inhibition (IP1 accumulation), % at 46.1 µM; 120,000 tested, under 10 active; AID 901; active means well fitted curve in the direction sought with a large enough effect in the signal ratio, not every such curve was filed as active; inconclusive means small, poorly fitted or top-dose-only effect, or a change in a side signal; inactive means no such curve, though single readings can be large or run the other way; the % refers to the signal ratio;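 further: cells stimulated with carbachol in lithium chloride buffer; higher means more IMPase inhibition seen as more IP1 and lower FRET ratio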
# Target sequence (P97697 whole entry, looked up): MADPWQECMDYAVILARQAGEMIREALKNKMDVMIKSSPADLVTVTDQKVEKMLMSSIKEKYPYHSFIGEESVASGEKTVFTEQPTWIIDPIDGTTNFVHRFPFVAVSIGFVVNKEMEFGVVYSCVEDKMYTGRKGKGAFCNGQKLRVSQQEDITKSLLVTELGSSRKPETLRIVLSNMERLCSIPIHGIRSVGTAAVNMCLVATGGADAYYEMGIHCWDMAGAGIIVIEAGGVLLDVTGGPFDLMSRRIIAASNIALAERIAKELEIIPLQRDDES
#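 The IP-One HTRF competitive assay in carbachol-stimulated CHO-M1 cells quantifies cellular IP1. Compounds spanned up to 46 uM final, and activity is expressed as AC50 from concentration-response fits of the ratio and donor data.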
# PNC inhibitor: perinucleolar compartment assembly inhibition | PC3M PTB-GFP, PNC prevalence imaging, 16 h; hits give low values | activity change (PNC), negative = inhibition, % at 10 µM | hit rate 3.1% among 140,000 | AID 2417;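 active means readout at or below -70, meaning at least 70% loss of cells showing the perinucleolar compartment, a nuclear body marking cancer cells; inconclusive means readout between -30 and a set limit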
#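 Compounds are pinned in duplicate onto adhered PC3M cells stably expressing GFP-tagged PTB and incubated 16 h at 37 C. Cells are then fixed, nuclei stained with Hoechst, and PNC-positive cells counted.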
# Luc counter: counter-screen: inhibitors of Kinase-Glo firefly luciferase | Q27757 | Kinase-Glo luciferase, ATP luminescence, 8 min | Potency, µM (top dose mostly 38.3 µM), most hits filed as inhibitors | hit rate 0.28% among 200,000; active means well fitted inhibition curve with a large enough effect; inconclusive means small, poorly fitted or top-dose-only effect; further: nearly all actives have a fitted effect of over 60% in size
#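 Substrate mix (final 50 mM imidazole pH 7.2, 50 mM KCl, 7 mM MgCl2, 10 uM ATP, 0.01% Tween 20, 0.05% BSA) plus pin-tool compound, then Kinase-Glo detection mix; 8 min ambient, luminescence read.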
# A number is an active result; – = inactive; ? = inconclusive; · = not tested or not shown; [ ] = another dose, or the depositor's remark. Unless noted, the call rests on the fitted dose curve; in most records, active means well fitted inhibition curve with a large enough effect (not every such curve was filed as active); inconclusive means small, poorly fitted or top-dose-only effect, or another doubt; inactive means no such curve, though single readings can be large or run the other way.
SMILES,LMNA splice mod,HPGD block,ALDH1A1 inh,IMPase inh,PNC inhibitor,Luc counter
O=C(/C=C/c1ccc(O)c(O)c1)O[C@@H]1C[C@@](O)(C(=O)O)C[C@H](O)[C@@H]1O,·,–,?,–,·,–
CCOC(=O)CCSc1n[nH]c(=S)s1,·,·,1.78µM,·,·,·
CCOC(=O)Nc1sc(C)c(C)c1C(=O)OCC,–,–,–,·,–,–
CN(C)c1ccc(/C=C2\CCC/C(=C\c3ccccc3)C2=O)cc1,?,–,13µM,–,–,–
Cc1ccc2[nH]c3c(c2c1)CN(C(=O)CN1CCN(c2ccccn2)CC1)CC3,–,–,10µM,–,–,–
N#CC1=C(N)Oc2n[nH]c(-c3ccccc3)c2C1c1ccsc1 (centres undefined),–,–,–,–,–,–
CC(C)CC(=O)c1c[nH]c(C(=O)NCC2CCCO2)c1 (centres undefined),–,20µM,?,–,–,–
CC(C)CSc1nnc(-c2ccccc2)c(-c2ccccc2)n1,·,·,·,–,·,·
Cn1nnnc1SCc1ccc(Cl)cc1,·,·,–,·,·,–
CC(=O)O[C@@H]1[C@H]([N+]2(C)CCCCC2)C[C@@H]2[C@@H]3CC[C@@H]4C[C@@H](OC(C)=O)[C@H]([N+]5(C)CCCCC5)C[C@@]4(C)[C@H]3CC[C@]21C,·,·,·,–,·,·
Cc1ccc(C(C[N+](=O)[O-])n2nc(C)cc2C)cc1 (centres undefined),–,16µM,?,–,–,–
COCCNC(=O)CN(c1ccc(C)cc1)S(=O)(=O)c1ccccc1,–,–,–,–,–,–
CCOC(=O)c1c(NC(=O)c2cc3ccccc3c(=O)o2)sc2c1CCC(C(C)(C)C)C2 (centres undefined),·,·,·,–,·,·
Clc1ccc(/C=N/Nc2nn[nH]n2)cc1,–,–,–,–,-100.0,–
O=C(CSc1nc(=O)n(Cc2ccco2)c2c1CCC2)NCc1ccc(Cl)cc1,–,·,·,·,·,·
CCOC(=O)CSc1nc2c(sc3ccccc32)c(=O)n1CCCN1CCOCC1,–,–,14µM,–,–,–
COc1cc(/C=C(\C#N)c2[nH]nc(N)c2C#N)cc(OC)c1O,?,15.8µM,–,–,–,–
COc1ccc(O)c(/C=N/n2c(-c3ccco3)csc2=Nc2cccnc2)c1,–,–,–,·,–,–
O=C(CN1CCN(C(=O)c2ccco2)CC1)Nc1ccc2c(c1)OCCO2,–,–,12.6µM,?,–,–
Cc1cc2c(nc1C)CCCCN2C[C@H](C)O/N=C\[C@@H](C)[C@H](OCc1ccccc1)C(C)C,·,·,–[13.5 µM],·,·,·
CCCc1[nH]nc2c1C(c1ccncc1)C(C#N)=C(N)O2 (centres undefined),–,–,14µM,–,–,–
CCCCN(Cc1ccccc1)C(=O)C1CCCN(S(=O)(=O)c2cnc[nH]2)C1 (centres undefined),–,–,14.1µM,–,–,–
CCN(CC)c1ccc2c(C)c(Cl)c(=O)oc2c1,–,·,?,·,·,–
O=C(NC(NC(=S)Nc1cc(Cl)ccc1Cl)C(Cl)(Cl)Cl)c1ccco1 (centres undefined),?,–,8.9µM,–,–,–
Cc1cc(C)c(NC(=O)C2CCCN2CCOC(=O)c2cccc([N+](=O)[O-])c2)c(C)c1 (centres undefined),–,–,40µM,·,–,–
SMILES,LMNA splice mod,HPGD block,ALDH1A1 inh,IMPase inh,PNC inhibitor,Luc counter
Cc1ccc(Cl)cc1,·,–,–,·,·,·
CCOC(=O)c1cc2n(c1/N=C/N(C)C)-c1ccccc1C2=O,–,–,18µM,–,–,–
COc1ccc(C(=O)N2CCCCC2)cc1S(=O)(=O)Nc1ccccc1,–,–,?,–,–,–
COc1ccc(N=C2SC(CC(=O)Nc3ccccc3)C(=O)N2Cc2ccccn2)cc1 (centres undefined),?,·,2.2µM,·,·,–
CC(=O)Nc1ccc(-c2nnc(SCC(=O)Nc3ccc4c(c3)oc3ccccc34)n2C)cc1,–[0.0737 µM],–,0.398µM,–,–,–
O=c1oc2ccccc2cc1-c1nc2ccccc2o1,–,?,?,–,–,?
Cn1cc(S(=O)(=O)c2ccccc2)c(=O)c2cc(F)c(N3CCN(c4ccccc4)CC3)cc21,–,·,·,·,·,·
Nc1c(C(=O)C2CC2)sc2nc(-c3ccccc3)cc(C(F)(F)F)c12,–,28.2µM,?,–,–,–
COCCn1c(=O)c(-c2ccc(F)cc2)nc2cnc(N(C)C)nc21,–,·,?,·,·,·
N#C/C(=C\C=C\c1ccccc1[N+](=O)[O-])c1nc(-c2ccc3c(c2)OCO3)cs1,–,–,–,–,–,–
COc1cc(OC)cc(C(=O)Nc2nnc(Cc3ccc(OC)c(OC)c3)s2)c1,·,·,–,·,·,–
Cc1ccc(C(=O)/C=C/NCc2ccc(F)cc2)cc1,–,–,14.1µM,·,–,–
CCCc1cnc2c(c1SCC(=O)Nc1ccc(C)c(Cl)c1)c(=O)n(C)c(=O)n2C,–,·,·,·,·,·
Clc1ccccc1Nc1ncnc2c1nc1n2CCCCC1,–,·,·,·,·,·
Cc1ccc(SCC(=O)N(Cc2nc(-c3ccccc3)no2)C(C)C)cc1,–,–,25µM,–,–,–
CC1(C)CC(=O)c2cnc(NCC3CCCO3)nc2C1 (centres undefined),–,22µM,?,–,?,–
N#Cc1c(NC(=O)C2CC(Cl)=CCC2C(=O)O)sc2c1CCCC2 (centres undefined),·,·,17.8µM,·,·,–
c1ccc2c(c1)CCN2CCN1CCc2ccccc21,–,–,40µM,?,–,–
CCn1c(SCC(=O)N/N=C/C(C)=C/c2ccco2)nnc1-c1ccccc1,–,–,20µM,–,–,–
O=c1oc2ccccc2cc1-c1nc2c(s1)CCCC2,?,?,?,–,–,11µM
O=C(CNC(=O)c1ccccc1F)OCc1cc(=O)n2nc(C3CC3)sc2n1,–,·,·,·,·,·
COc1ccc(N2CCN(C(=O)CCc3c[nH]c4ccccc34)CC2)cc1,·,·,–,·,·,–
C/C(CCN1CCCCc2nc(C)c(C)cc21)=N\OC[C@@H](O)COCc1ccco1,·,·,–[13.5 µM],·,·,·
CCC(CC)C(=O)Nc1cccc(/C(C)=N/NC(=O)c2c(Br)cnn2C)c1,–,–,–,–,–,–
Cc1cc(C)nc(/N=C(/NC(=O)Nc2ccc(Cl)c(Cl)c2)Nc2ccccc2)n1,–,–,–,–,–,–
Cc1ccc(/C=c2\sc3nc(-c4ccco4)nn3c2=O)o1,–,17.8µM,3.55µM,–,?,–
S=C(c1ccc2c(c1)OCO2)N1CCCCC1,–,–,–,–,–,–
CC(=O)c1ccc(NS(=O)(=O)c2ccc(CC(C)C)cc2)cc1,?,?,6.3µM,–,?,–
O=C(c1ccccc1)c1cc([N+](=O)[O-])ccc1N1CCOCC1,?,–,?,–,-112.5,–
